From the supplement of paper PMC10981050
Values joined by “and” are separate entries in the source; they are usually repeats but may differ in a detail not shown here. Equal entries are not always repeated. Structures can show the parent of a compound that is named as a salt.

Tests used:
Assay in all cases: cell viability relative to vehicle control; higher = less cytotoxic
Settings in all cases: 10 µM
K562 = test system: K562
Summary of the method: (§1)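 CRISPR-edited mutant clones and isogenic wild-type clones from four leukaemia lines were screened against Selleck bioactive, kinase and epigenetic probe libraries, with identity-inconsistent compounds excluded. Each compound was acoustically dispensed at a single 10 µM dose into 384-well plates holding 2000 cells in 50 µL medium per well. After 48 h the supernatant was removed and CellTiter-Glo luminescence was read. Viability was expressed as percent of the on-plate vehicle control and analysed in Genedata Screener.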

MARIMO = test system: MARIMO
Summary of the method: as §1

MOLM14 = test system: MOLM14
Summary of the method: as §1

OCI-AML2 = test system: OCI-AML2
Summary of the method: as §1

Compound	cell viability (K562; SRSF2 genotype: SRSF2 P95H/wt)	cell viability (K562; SRSF2 genotype: SRSF2 wt/wt)	cell viability (MARIMO; SRSF2 genotype: SRSF2 P95H/wt)	cell viability (MARIMO; SRSF2 genotype: SRSF2 wt/wt)	cell viability (MOLM14; SRSF2 genotype: SRSF2 P95H/wt)	cell viability (MOLM14; SRSF2 genotype: SRSF2 wt/wt)	cell viability (OCI-AML2; SRSF2 genotype: P95H/wt)	cell viability (OCI-AML2; SRSF2 genotype: wt/wt)
CC1=C2C(=O)[C@H]3[C@@H](CC=C4C[C@@H](O)CC[C@@]43C)[C@@H]2CC[C@]12O[C@@H]1C[C@H](C)CN[C@H]1[C@H]2C [Jervine]	91.9% and 81.4%	85.2%	89.1%	98.5%	91.4%	101%	92.7%	92.4%
CC(C)C(Br)C(=O)NC(N)=O (stereo not given) [Bromisoval]	99.8% and 99.2%	94.8%	95.8%	108%	92%	104%	93.2%	95%
O=C/C=C/c1ccccc1 [Cinnamaldehyde]	97.5% and 92.8%	94.3%	92%	95.3%	96.1%	98.9%	102%	102%
C[C@H]1CCC/C=C/[C@@H]2C[C@H](O)C[C@H]2[C@H](O)/C=C/C(=O)O1 [Brefeldin A]	19% and 24.5%	24.1%	9.22%	6.8%	6.71%	4.1%	4.83%	18.7%
CC(C)c1ccc(CO)cc1 [4-Isopropylbenzyl Alcohol]	107% and 98.3%	97.1%	99.9%	110%	102%	105%	87.7%	97.4%
CC(=O)Nc1ccc(Cc2ccc(NC(C)=O)cc2)cc1	104% and 107%	107%	105%	106%	106%	104%	104%	113%
CC(C)C1=CC(=O)[C@@](C)(C2[C@H](O)C[C@@]3(C)[C@@H]4CC=C5[C@@H](CC[C@@H](OC6OCC(O)C(O)C6OC6OC(C)C(O)C(O)C6O)C5(C)C)[C@]4(C)C(=O)C[C@]23C)O1 (stereo not given in full) [Picfeltarraenin IA]	95.9% and 96.6%	89.6%	92.2%	92.5%	89.7%	93.2%	94.3%	101%
Cc1cccc(C)c1NC1=NCCCS1 [Xylazine HCl]	101% and 85.1%	82.8%	85.1%	96.8%	90.4%	91.5%	89.1%	93.1%
O=C(O)C(=O)c1cn(Cc2ccccc2)c2ccc(-c3ccc(OC(F)(F)F)cc3)cc12 [Tiplaxtinin (PAI-039)]	84.4% and 88.9%	90.3%	92.3%	101%	90.9%	93.8%	97.4%	103%
COc1cc([C@@H]2c3cc4c(cc3[C@@H](O)[C@H]3COC(=O)[C@H]23)OCO4)cc(OC)c1O [4'-Demethylepipodophyllotoxin]	36.4% and 51%	51.2%	26.8%	31.3%	13.4%	6.99%	20.9%	24.2%
COc1c(C)c(O)cc2[o+]c(-c3ccccc3)ccc12.[O-][Cl+3]([O-])([O-])[O-] [Dracohodin perochlorate]	80.8% and 78.3%	77.4%	80.1%	86.8%	80.1%	82.3%	83.6%	84.1%
CC(=O)O[C@H]1C[C@@H]2CC[C@@H]3[C@H](CC[C@@]4(C)[C@H]3C[C@H]([N+]3(C)CCCCC3)[C@@H]4OC(C)=O)[C@@]2(C)C[C@@H]1[N+]1(C)CCCCC1 [Pancuronium dibromide]	101% and 96.7%	91.6%	96%	99.3%	103%	102%	97.4%	101%
N#CC(C#N)=NNc1ccc(OC(F)(F)F)cc1	16.2% and 15.8%	19.2%	31.8%	28%	14.5%	11.2%	2.85%	8.68%
CN1C2CC(OC(=O)C(CO)c3ccccc3)CC1C(O)C2 (stereo not given) [Raceanisodamine]	107% and 103%	107%	99%	111%	100%	107%	99.6%	104%
COc1cc2c(cc1O)CC1NCCc3cc(OC)c(O)c-2c31 (stereo not given) [Norisoboldine]	108% and 103%	105%	93.1%	90.2%	99.3%	103%	103%	99.1%
CCCCCCC[n+]1ccc(-c2cc[n+](CCCCCCC)cc2)cc1 [DHBP dibromide]	51.7% and 49.9%	56.3%	71%	76.1%	53.9%	76.4%	51.8%	52.4%
CCC1CN2CCC3(C(=O)Nc4ccccc43)C2CC1C(=COC)C(=O)OC (stereo not given) [Isorhychophylline]	95.3% and 96.3%	95.5%	83.5%	72%	92.5%	89.1%	97.3%	89.8%
Cn1c(COP(=O)(NCCBr)NCCBr)cnc1[N+](=O)[O-]	102% and 109%	103%	39.3%	56%	29.1%	12.8%	29.4%	40.1%
C=C[C@H]1CN2CC[C@@]3(C(=O)Nc4ccccc43)[C@@H]2C[C@@H]1/C(=C\OC)C(=O)OC [Isocorynoxeine]	81.8% and 92.6%	82.3%	77.4%	72.7%	84.4%	79.5%	88.2%	83.3%
NCC(CC(=O)O)c1ccccc1 (stereo not given) [Phenibut]	105% and 102%	102%	102%	109%	108%	104%	96.7%	116%

Compound	cell viability (K562; SRSF2 genotype: SRSF2 P95H/wt)	cell viability (K562; SRSF2 genotype: SRSF2 wt/wt)	cell viability (MARIMO; SRSF2 genotype: SRSF2 P95H/wt)	cell viability (MARIMO; SRSF2 genotype: SRSF2 wt/wt)	cell viability (MOLM14; SRSF2 genotype: SRSF2 P95H/wt)	cell viability (MOLM14; SRSF2 genotype: SRSF2 wt/wt)	cell viability (OCI-AML2; SRSF2 genotype: P95H/wt)	cell viability (OCI-AML2; SRSF2 genotype: wt/wt)
CC[N+](C)(CC)CCOC(=O)C(O)(c1ccccc1)c1ccccc1 [Methylbenactyzine Bromide]	95.9% and 96.8%	100%	97.7%	104%	96.1%	102%	97.7%	91%
CC1=C[C@@H]2C(=O)[C@]3(C=C(C)[C@H](O)[C@@]3(O)[C@@H]1O)[C@H](C)C[C@@H]1[C@H]2C1(C)C [20-Deoxyingenol]	79.4% and 65.6%	65.1%	76.2%	100%	39.8%	14.8%	18.2%	52%
CC[C@]12C=CCN3CC[C@]4(C(=C(C(=O)OC)C1)Nc1ccccc14)[C@@H]32 [Tabersonine hydrochloride]	18.2% and 28.9%	32.3%	13%	13.8%	3.62%	1.08%	8.35%	13.7%
C[C@]12CC[C@H](O)C[C@@H]1CC[C@@H]1[C@@H]2CC[C@]2(C)C(=O)CC[C@@H]12	94.7% and 104%	104%	98.9%	108%	98.5%	107%	106%	97.3%
CCN(CC)CCOC(=O)C(O)(c1ccccc1)c1ccccc1 [Benactyzine hydrochloride]	87.1% and 93%	84.2%	93%	98.4%	92.6%	94.4%	89.8%	92.6%
CC(=O)OC(C)(C)/C=C/C(=O)[C@](C)(O)[C@H]1[C@H](O)C[C@@]2(C)[C@@H]3CC=C4[C@H](C[C@H](O)C(=O)C4(C)C)[C@]3(C)C(=O)C[C@]12C [Cucurbitacin B]	19.7% and 26.4%	28.1%	8.8%	16.8%	0.7%	0.57%	0.29%	3.38%
O=c1ccc2cc3ccoc3c(O)c2o1 [Xanthotoxol]	91.6% and 88.5%	87.1%	84.3%	95.3%	92.8%	92.2%	96.5%	93.3%
COc1ccc(C[C@H]2NC[C@H](O)[C@H]2OC(C)=O)cc1 [Anisomycin]	4.09% and 9.55%	7.54%	13.6%	6.74%	0.46%	0.44%	3.57%	10.5%
Cc1cccc(C(C)c2c[nH]cn2)c1C (stereo not given) [Medetomidine HCl]	97.2% and 99.8%	95.1%	95.1%	107%	101%	102%	97%	113%
CCC1(c2ccc(N)cc2)CCC(=O)NC1=O (stereo not given) [Aminoglutethimide (Cytadren)]	98.1% and 103%	110%	96.7%	101%	99.8%	103%	107%	108%
O=C([O-])C(Cl)Cl.[Na+] [Sodium dichloroacetate (DCA)]	96.5% and 94.6%	97.6%	96.1%	104%	95.3%	99%	96.7%	101%
C[C@]12CCC(=O)C(O)=C1CC[C@@H]1[C@@H]2CC[C@]2(C)C(=O)CC[C@@H]12 [Formestane]	96.6% and 94.4%	102%	93.2%	107%	107%	103%	104%	112%
O=C(O)c1nn(Cc2ccc(Cl)cc2Cl)c2ccccc12 [Lonidamine]	97% and 107%	101%	107%	97.7%	98.1%	95.6%	99.5%	92.2%
CCN1CC2(OC(=O)c3ccccc3NC(C)=O)CCC(OC)C34C1C(CC23)C1(O)CC(OC)C2CC4C1(O)C2OC (stereo not given) [Lappaconite Hydrobromide]	102% and 86.3%	88.2%	86.7%	96.2%	89.6%	96.4%	97.3%	87.2%
CN1[C@@H]2C[C@@H](OC(=O)[C@H](CO)c3ccccc3)C[C@H]1[C@@H]1O[C@@H]12 [Scopolamine hydrobromide]	97.1% and 95.9%	99.9%	101%	109%	104%	100%	102%	104%
C[N+](C)(C)CCCCCCCCCC[N+](C)(C)C [Decamethonium Bromide]	100% and 109%	111%	98.9%	102%	102%	101%	120%	102%
COC(=O)c1ccccc1C(=O)OC [Dimethyl phthalate]	86.9% and 85.8%	84%	85.6%	93.4%	87.5%	85.8%	89.5%	80.7%
c1cc2c(cc1[C@H]1OC[C@H]3[C@@H]1CO[C@@H]3c1ccc3c(c1)OCO3)OCO2 [Sesamin (Fagarol)]	92.3% and 97.8%	97.3%	94.2%	111%	98.8%	105%	100%	102%
COc1ccc(C(=O)N2CCCC2=O)cc1 [Aniracetam]	105% and 106%	110%	107%	109%	110%	109%	118%	106%
Cc1cccc(C)c1NC(=O)CN1CCCC1=O [Nefiracetam (Translon)]	108% and 104%	107%	109%	107%	105%	100%	103%	110%
